Screening data as filed in PubChem BioAssay.
CHO-K1 Ca PAM: counter-screen for M1 PAMs: effect in parental CHO-K1 cells. ATP EC20, Fluo-8 calcium fluorescence; 0% at ATP EC20, 100% at ATP max. activation, % at 3 µM. 360,000 compounds, 0.02% hits;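 active = activation above the run cutoff, the mean activation of all test compounds plus 3 SD, cut at about 40% in these data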;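 note: peak over basal fluorescence ratio in a 140 s read after ATP addition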
CHO-K1 Ca antag: counter-screen for M1 antagonists: effect in parental CHO-K1 cells | ATP-induced calcium, Fluo-8 fluorescence | inhibition, % at 3 µM | 360,000 compounds, 0.6% hits | AID 602250;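 active = inhibition above a per-plate cutoff, the plate's mean sample inhibition plus 3 SD, cut at about 24% in these data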;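 note: 0% = DMSO plus EC80 ATP and 100% = DMSO alone without ATP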
M1 antag: human CHRM1 antagonism. inhibition, % at 3 µM. CHO-K1 hM1, Fluo-8 calcium fluorescence, ACh EC80 antagonist. AID 588852. 360,000 compounds, 1.3% hits;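 active = percent inhibition above its own plate's cutoff, namely the mean of that plate's compound wells plus 3 SD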;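 note: peak over basal fluorescence ratio during 140 s after agonist addition; 0% = ACh EC80 plus DMSO and 100% = DMSO alone without agonist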
Target sequence (P11229 whole entry, looked up): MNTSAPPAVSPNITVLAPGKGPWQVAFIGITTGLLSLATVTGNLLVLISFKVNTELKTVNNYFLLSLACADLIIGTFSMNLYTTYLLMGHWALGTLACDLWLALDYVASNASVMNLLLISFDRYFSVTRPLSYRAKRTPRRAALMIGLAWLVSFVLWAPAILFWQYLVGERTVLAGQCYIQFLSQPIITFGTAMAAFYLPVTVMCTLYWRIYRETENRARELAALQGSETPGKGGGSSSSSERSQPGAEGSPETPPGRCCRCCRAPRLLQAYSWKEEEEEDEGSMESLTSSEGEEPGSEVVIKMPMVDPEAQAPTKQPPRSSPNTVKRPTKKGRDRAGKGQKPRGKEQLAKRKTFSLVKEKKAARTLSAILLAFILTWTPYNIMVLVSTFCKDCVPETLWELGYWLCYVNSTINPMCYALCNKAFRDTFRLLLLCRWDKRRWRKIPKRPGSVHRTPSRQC
M1 PAM: positive allosteric modulators of human M1 muscarinic receptor | CHO-K1 hM1, Fluo-8 calcium fluorescence, ACh EC20; 0% = ACh EC20, 100% = maximal ACh | P11229 | activation, % at 3 µM | 360,000 compounds, 0.088% hits; in the data active = activation above about 19%, passing the limit was not always enough
M1 ag parental: nonselective activator or artifact in parental CHO-K1 cells. Fluo-8 calcium fluorescence; scaled to maximal ATP response, vehicle zero. activation, % at 3 µM. 360,000 compounds, 0.48% hits; in the data active = activation above about 15%;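 note: untransfected CHO-K1 host cells lacking M1 receptor as counterscreen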
CHRM1 agonist: human M1 muscarinic receptor agonism; P11229; CHO-K1 hM1, Fluo-8 calcium fluorescence, agonist mode; 0% DMSO, 100% acetylcholine EC100; activation, % at 3 µM; 360,000 compounds, 0.33% hits; AID 588814;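 active = activation above the run's mean compound activation plus 3 SD, cut at about 16% in these data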;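 note: peak over basal fluorescence ratio within a 140 s kinetic read after compound addition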
The depositor's hits bear a star; nt = no result given; ! = not active in a repeat. A selection: hits, their analogues and other compounds. The true share with any hit is near 2.3%.

SMILES	CHO-K1 Ca PAM	CHO-K1 Ca antag	M1 antag	M1 PAM	M1 ag parental	CHRM1 agonist
Cc1[nH]n(-c2ccccc2)c(=O)c1C(c1cccc([N+](=O)[O-])c1O)c1c(C)[nH]n(-c2ccccc2)c1=O	11.1	13.0	15.3	-4.4	15.2*	-1.7
Cc1nnsc1SCCNC(=O)Nc1ccc(Cl)cc1	-15.2	18.4	36.6*	-13.2	14.5	2.9
Cc1ccc2c(c1)NC(=O)C(CC(=O)O)O2 (stereo not drawn)	-7.9	26.0*	2.9	-3.2	0.4	-4.3
COc1ccccc1C(=O)NC(=O)COC(=O)c1nc(Cl)ccc1Cl	-4.8	2.6	-12.1	6.5	0.6	-2.0
S=C(NCc1ccc(Cl)cc1)Nc1ccncc1	-19.1	30.6*	44.5*	-14.3	20.7*	7.3
COc1cc(/C=N/N(C)C)cc(Br)c1O	0.9	-6.0	-24.5	23.0*	0.6	-0.8
CCN(CC)CCNC(=O)C(Cl)=C1C(Cl)=C(Cl)C(Cl)=C1Cl	11.7	-6.9	19.7	-19.8	0.5	-7.2
O=C(CNC(=O)c1ccco1)N/N=C/c1ccc(C(=O)O)cc1	8.8	9.0	-13.7	22.9	0.0	-0.2
CC(C)(C)OC(=O)N1CCC(NC(=O)c2nc[nH]c2C(=O)NCc2ccccc2)CC1	9.3	-10.9	3.1	-4.4	0.5	-11.6
Cn1c(CCN2CCN(c3ccccc3)CC2)nc2cc(NC(=O)c3ccco3)ccc21	8.4	-6.2	45.7*	-18.8	7.4	-5.1
CC(=O)c1cc2cccc(OC3(C)CCN(Cc4ccc(-c5ccccn5)cc4)C3)c2o1 (stereo not drawn)	13.4	-3.0	34.9*	-25.8	4.8	-8.4
Cc1ccc(C(=O)OCc2nc3ccccc3s2)o1	5.0	2.8	-0.8	4.7	15.9*	-2.0
Cc1cccc(NC(=O)c2cc3ccccc3oc2=O)c1	-19.6	7.9	-11.7	5.3	0.0	-0.3
CCCNC(=O)C1(C)CCN(Cc2ccc(Oc3ccccc3)cc2)C1 (stereo not drawn)	9.4	-8.7	14.1	-19.6	3.3	-5.8
CCCn1c(N)c(C(=O)NS(=O)(=O)c2ccc(C)cc2)c(=O)n(C)c1=O	2.5	6.4	-3.3	5.8	16.6*	-0.2
O=C(c1cccc(S(=O)(=O)N2CCCC2)c1)c1nnc(-c2ccncc2)o1	18.1	-14.2	-7.9	2.6	2.8	-8.3
O=C(COC(=O)c1ccc(Cl)c(S(=O)(=O)N2CCCCC2)c1)NCCc1ccccc1	-24.0	25.0*	-9.1	12.0	-0.2	3.0
Cc1ccc(S(=O)(=O)N2CCN(C(=O)Cc3c(F)cccc3Cl)CC2)cc1	-18.5	6.1	-5.0	3.9	4.1	-1.6
CC1CCCCN1C(=O)COC(=O)c1cccc(NS(=O)(=O)c2ccccc2)c1 (stereo not drawn)	-0.8	-1.3	-1.1	-1.2	4.6	-2.1
CN(C)C(CNC(=O)c1ccc(Cl)c(S(=O)(=O)N2CCCCCC2)c1)c1ccccc1 (stereo not drawn)	1.6	-10.2	51.9*	-20.0	9.8	-3.5
COc1ccc(CC(=O)NC(C)c2nnc(SCC(=O)c3ccc(Br)cc3)n2C)cc1 (stereo not drawn)	2.1	-16.3	2.0	5.5	0.7	-9.4
CCCN1C(=O)/C(=C/c2ccc(N3CCCC3)c(C)c2)NC1=S	0.1	59.6*	58.7*	-8.2	54.0*	46.9*
Cc1cc(C)c(C#N)c(SCc2ccccc2[N+](=O)[O-])n1	-2.4	0.3	0.7	0.6	0.1	-8.1
CCOC(=O)C1CCCN(C(=O)CCCn2nnnc2CN2CCC(C)CC2)C1 (stereo not drawn)	1.6	-12.1	-8.5	0.4	0.7	21.6*
Cc1cc(C(=O)NCCCN2CCN(C3CCCCC3)CC2)n(-c2ccccc2)n1	7.6	12.7	6.7	-0.3	-0.5	36.1*
SMILES	CHO-K1 Ca PAM	CHO-K1 Ca antag	M1 antag	M1 PAM	M1 ag parental	CHRM1 agonist
CCOC(=O)COc1ccc(S(=O)(=O)NCc2ccncc2)cc1	-7.1	12.1	18.7*	-11.0	12.7	3.2
CCCCn1c(N)c(N(CCOC)C(=O)CCS(=O)(=O)c2ccc(C)cc2)c(=O)[nH]c1=O	16.6	-7.0	-3.6	2.0	0.5	-3.6
O=S(=O)(Nc1nc(-c2sccc2Cl)cs1)c1cc(Cl)ccc1Cl	-6.0	25.6*	2.1	-2.1	-0.6	-1.3
CCOC(=O)C1CCCN(C(=O)/C(=C/c2ccco2)NC(=O)c2ccccc2)C1 (stereo not drawn)	16.7	-8.1	10.7	-12.1	0.3	48.2*
CN(C)/C=N/C(=S)Nc1cc(Cl)cc(Cl)c1	4.1	9.8	1.1	1.1	18.4*	-3.6
COc1cc(C2NC(=O)c3ccccc3O2)ccc1OC(C)C (stereo not drawn)	-9.5	25.4*	-2.5	12.5	-0.6	0.3
O=C(NCC(=O)N1CC=C(c2ccccc2)CC1)c1ccco1	-10.0	9.3	9.4	-2.0	0.4	-1.5
CN(C)CC/C=C1/c2ccccc2COc2ccc(CC(=O)O)cc21	-8.8	6.4	-2.2	-9.0	0.3	-8.9
CCOC(=O)C(Cc1ccc(O)cc1)NC(=O)CCc1c[nH]c2ccccc12 (stereo not drawn)	4.0	-5.0	-2.9	0.4	10.8	21.3*
COc1ccc(OC)c(S(=O)(=O)NCC(c2ccc3c(c2)OCO3)N2CCOCC2)c1 (stereo not drawn)	-17.9	11.3	-1.9	3.7	0.1	-1.5
Cc1ccc(S(=O)(=O)NCCc2ccncc2)cc1[N+](=O)[O-]	5.5	-11.4	-8.6	4.6	0.8	-6.3
CN(C)CCCN(Cc1ccccc1)C(=S)NCc1ccccc1	17.5	-15.2	1.9	3.2	3.8	-3.8
O=S(=O)(c1ccc2ccccc2c1)N1CCN(C(=S)Nc2ccccc2F)CC1	11.6	-9.2	-2.5	2.6	0.7	-2.8
CCOC(=O)C1CCCN(Cc2ccc(OCC)cc2)C1 (stereo not drawn)	18.8	-5.3	2.5	-9.2	4.0	30.9*
CCOC(=O)[C@@H](C)N(Cc1ccc(OC)cc1)S(=O)(=O)N(Cc1ccccc1)[C@H](C(=O)OC)C(C)C	-2.0	-31.4	13.3	-7.6	0.7	-3.1
O=C(Nc1c(-c2ccc3c(c2)OCO3)[nH][nH]c1=O)c1ccccc1	13.4	-6.8	-11.9	-1.3	0.4	-2.3
